Assay results published in PubChem BioAssay (Tox21).
Inconclusive results are not listed. Active and inactive are the calls of the source. Unless noted, calls come from the whole dose curve; as a rule, active = well fitted curve in the direction sought with a large enough effect in the repeat runs; inconclusive = weak or mixed curves; inactive = no such curve, though single readings can be large; an effect the other way counts as inactive or inconclusive.

What was measured:
[1] = qHTS assay for small molecule agonists of the p53 signaling pathway (AID 651631; calls by dose curve; note: nearly all actives have a fitted effect of over 15% in size)
Outline: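 Agonist mode screen using a stably integrated beta-lactamase gene under p53 response elements in HCT-116 cells. Compound exposure lasts 16 h at 37 °C; fluorescence intensity is measured following 2 h FRET substrate loading.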

[2] = qHTS assay for small molecules that induce genotoxicity in human embryonic kidney cells expressing luciferase-tagged ATAD5 (AID 651632); note: nearly all actives have a fitted effect of over 15% in size
Outline: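 Luminescent reporter readout, HEK293T ATAD5-luc line: 16 hr drug exposure (37C, 5% CO2) followed by Amplite, 30 min RT.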

[3] = qHTS assay for small molecule agonists of the p53 signaling pathway - cell viability (AID 651633; calls by dose curve;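 note: p53RE-bla HCT reporter cells with a stable beta-lactamase p53 reporter; series mostly up to about 83 µM; nearly all actives have a fitted effect of over 30% in size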)
Outline: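 p53RE-bla cells, seeded at 4,000 per well and rested 5 h at 37 C/5% CO2, received compounds in DMSO for 16 h at 37 C. CellTiter-Glo was then added, and luminescence was read after 30 min at room temperature to gauge cytotoxicity.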

[4] = qHTS assay for small molecules that induce genotoxicity in human embryonic kidney cells expressing luciferase-tagged ATAD5 - cell viability (AID 651634; calls by dose curve; note: nearly all actives have a fitted effect of over 25% in size)
Outline: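 Viability read: CellTiter-Fluor fluorescence, 30 min at 37C. Cells: HEK293T, luciferase-tagged ATAD5. Exposure: 15.5 hr, 37C, 5% CO2, compound or DMSO vehicle.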

[5] = qHTS assay for small molecule disruptors of the mitochondrial membrane potential - cell viability (AID 720634; calls by dose curve;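 note: human HepG2 liver cancer cells; series mostly up to about 83 µM; nearly all actives have a fitted effect of over 20% in size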)
Outline: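 HepG2, 1 hr compound, 37 C. ATP luminescence via CellTiter-Glo, 30 min RT, same well as m-MPI.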

[6] = qHTS assay to test for compound auto fluorescence at 590 nm (red) in HepG2 cells (AID 720674)
Outline: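 Rose Bengal sodium served as the red fluorophore standard. HepG2 monolayers (overnight attachment, MEM with 10% FBS) were exposed to test compounds for 1 hr at 37 C and read at Ex 540/Em 590 nm.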

[7] = qHTS assay to test for compound auto fluorescence at 460 nm (blue) in HEK293 cells (AID 720678)
Outline: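 HEK293, 2,000 cells/well, 10% dialyzed FBS; attach 4-5 hr 37C; pin compound or DMSO; o/n 37C/5% CO2; fluorescence 405/460 nm; triamterene-equivalent units.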

[8] = qHTS assay to test for compound auto fluorescence at 590 nm (red) in HEK293 cells (AID 720679)
Outline: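 Intensity at 540nm excitation and 590nm emission is reported as Rose Bengal sodium-equivalent autofluorescence. Measurements followed overnight exposure (37C, 5% CO2) of HEK293 cells, 2,000 per well, to 23 nL compound.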

[9] = qHTS assay to test for compound auto fluorescence at 535 nm (green) in HEK293 cells (AID 720680)
[10] = qHTS assay to test for compound auto fluorescence at 460 nm (blue) in HEK293 cell free culture (AID 720681)
Outline: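 Test compounds were pinned into cell-free culture medium (DMEM with 10% FBS) and fluorescence was read directly at Ex/Em 405/460 nm. Signals were expressed as fluorescence equivalents of triamterene, with DMSO vehicle as control.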

[11] = qHTS assay to test for compound auto fluorescence at 535 nm (green) in HEK293 cell free culture (AID 720682)
Outline: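 No cells present: wells hold DMEM supplemented with 10% FBS, into which compound or vehicle is pinned. Green emission is then recorded (485 nm excitation, 535 nm emission) and scaled to fluorescein.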

[12] = qHTS assay to test for compound auto fluorescence at 590 nm (red) in HEK293 cell free culture (AID 720683)
Outline: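 Tox21 10K library compounds were pinned into cell-free DMEM with 10% FBS and fluorescence was read at excitation 540 nm. Activity is expressed as Rose Bengal sodium equivalency.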

[13] = qHTS assay to test for compound auto fluorescence at 590 nm (red) in HepG2 cell free culture (AID 720684)
Outline: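 Red fluorescence (540 nm excitation, 590 nm emission) was measured after compound transfer into cell-free MEM supplemented with 10% FBS. Values are equivalencies against Rose Bengal sodium.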

[14] = qHTS assay to test for compound auto fluorescence at 460 nm (blue) in HepG2 cell free culture (AID 720685)
Outline: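 Compound (23 nL) or DMSO pinned into cell-free MEM with 10% FBS; blue fluorescence read at 405/460 nm excitation/emission, expressed as auto-fluorescence equivalency to triamterene.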

[15] = qHTS assay to test for compound auto fluorescence at 535 nm (green) in HepG2 cell free culture (AID 720686)
[16] = qHTS assay to test for compound auto fluorescence at 460 nm (blue) in HepG2 cells (AID 720687)
Outline: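 Cells (2,000/well in MEM with 10% FBS) attached overnight at 37 C, then were exposed to compound or DMSO for 1 hr at 37 C, 5% CO2. Fluorescence read at Ex/Em 405/460 nm, expressed as triamterene-equivalent signal.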

[17] = molecular target: Glucocorticoid receptor (Homo sapiens) (UniProt P04150); experiment: qHTS assay to identify small molecule agonists of the glucocorticoid receptor (GR) signaling pathway (AID 720691; active = well fitted activation curve with a large enough effect in the signal ratio in the repeat runs, not every such curve was filed as active; the % refers to the signal ratio)
Outline: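 qHTS in GR-bla HeLa cells: 4 h settling at 37 C/5% CO2, 18 h compound incubation at 37 C, 2 h LiveBLAzer B/G FRET substrate at room temperature, fluorescence intensity measured.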

[18] = molecular target: Glucocorticoid receptor (Homo sapiens) (UniProt P04150); experiment: qHTS assay to identify small molecule antagonists of the glucocorticoid receptor (GR) signaling pathway (AID 720692; active = well fitted inhibition curve with a large enough effect in the signal ratio in the repeat runs, not every such curve was filed as active; the % refers to the signal ratio)
Outline: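 Inhibition of glucocorticoid signalling is measured in HeLa cells with a GRE-controlled beta-lactamase reporter; cells are co-treated with compound and 5 nM dexamethasone (final) for 18 h before FRET substrate readout.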

[19] = qHTS assay to identify small molecule antagonists of the glucocorticoid receptor (GR) signaling pathway - cell viability counter screen (AID 720693); note: nearly all actives have a fitted effect of over 55% in size
[20] = qHTS assay for identifying genotoxic compounds that show differential cytotoxicity against isogenic chicken DT40 cell lines with known DNA damage response pathways - wild type cell line (AID 743012); note: nearly all actives have a fitted effect of over 60% in size
Outline: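 First, wild type DT40 cells were plated at 300 per well and equilibrated about 0.5 h at 37 C/5% CO2. Next, compounds in DMSO were added and exposure lasted 40 h. Finally, CellTiter-Glo was added for 30 min at room temperature and luminescence recorded.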

[21] = qHTS assay for identifying genotoxic compounds that show differential cytotoxicity against isogenic chicken DT40 cell lines with known DNA damage response pathways - Rev3 mutant cell line (AID 743014); note: nearly all actives have a fitted effect of over 55% in size
[22] = qHTS assay for identifying genotoxic compounds that show differential cytotoxicity against isogenic chicken DT40 cell lines with known DNA damage response pathways - Rad54/Ku70 mutant cell line (AID 743015); note: nearly all actives have a fitted effect of over 60% in size
[23] = qHTS assay to identify small molecule antagonists of the androgen receptor (AR) signaling pathway - cell viability counter screen (AID 743033; note: nearly all actives have a fitted effect of over 45% in size)
[24] = qHTS assay to identify small molecule antagonists of the androgen receptor (AR) signaling pathway using the MDA cell line - cell viability counter screen (AID 743041; note: nearly all actives have a fitted effect of over 45% in size)
Outline: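 MDA-kb2 AR-luc human breast carcinoma cells (MMTV-luciferase, AR/GR responsive) were treated with compounds plus R1881 agonist for 16 h at 37 °C. Viability was read as CellTiter-Fluor fluorescence in the same wells as the reporter assay.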

[25] = qHTS assay to identify small molecule antagonists of the thyroid receptor (TR) signaling pathway (AID 743065); note: series mostly up to about 70 µM; nearly all actives have a fitted effect of over 55% in size
Outline: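 GH3.TRE-Luc rat pituitary cells carrying two TR response elements driving luciferase were plated for 4 h, given compound plus 1 nM T3 (final), and incubated 23.5 h at 37 C. ONE-Glo luminescence measured reporter inhibition; CellTiter-Fluor fluorescence tracked cytotoxicity.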

[26] = tested on: thyroid hormone receptor (rat, GH3 cells); experiment: qHTS assay to identify small molecule agonists of the thyroid receptor (TR) signaling pathway (AID 743066; calls by dose curve)
[27] = molecular target: Estrogen receptor (Homo sapiens) (UniProt P03372); experiment: qHTS assay to identify small molecule antagonists of the estrogen receptor alpha (ER-alpha) signaling pathway (AID 743069; active = well fitted curve in the direction sought with a large enough effect in the signal ratio in the repeat runs, not every such curve was filed as active; the % refers to the signal ratio)
Outline: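 HEK293 cells stably carrying an ER-alpha-UAS-bla beta-lactamase reporter were pre-cultured overnight in 2% charcoal-stripped FBS medium. Test compounds in DMSO were added together with 17beta-estradiol for 18 hr at 37C. Read-out was fluorescence after 2 hr with LiveBLAzer B/G FRET substrate at room temperature.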

[28] = qHTS assay to identify small molecule antagonists of the estrogen receptor alpha (ER-alpha) signaling pathway - cell viability counter screen (AID 743074; calls by dose curve; note: nearly all actives have a fitted effect of over 45% in size)
[29] = molecular target: Estrogen receptor (Homo sapiens) (UniProt P03372); experiment: qHTS assay to identify small molecule agonists of the estrogen receptor alpha (ER-alpha) signaling pathway (AID 743075; calls by dose curve)
[30] = molecular target: Estrogen receptor (Homo sapiens) (UniProt P03372); experiment: qHTS assay to identify small molecule agonists of the estrogen receptor alpha (ER-alpha) signaling pathway using the BG1 cell line (AID 743079); note: nearly all actives have a fitted effect of over 20% in size
[31] = qHTS assay to identify small molecule antagonists of the estrogen receptor alpha (ER-alpha) signaling pathway using the BG1 cell line (AID 743080; calls by dose curve;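 note: BG1 cells stimulated with 17beta-estradiol alongside compound; series mostly up to about 70 µM; nearly all actives have a fitted effect of over 25% in size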)
Outline: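 BG1Luc4E2, endogenous ER-alpha, 4xERE-luc; 5 d charcoal-stripped FBS, phenol red free; 24 h plating; cpd + 17beta-estradiol 21.5 h, 37 C/5% CO2; CellTiter-Fluor viability 30 min, then ONE-Glo luciferase 30 min RT.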

[32] = qHTS assay to identify small molecule antagonists of the estrogen receptor alpha (ER-alpha) signaling pathway using the BG1 cell line - cell viability counter screen (AID 743081);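 note: compound given together with 17beta-estradiol as the ER stimulus; series mostly up to about 70 µM; nearly all actives have a fitted effect of over 45% in size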
[33] = molecular target: Aromatase (Homo sapiens) (UniProt P11511); experiment: qHTS assay to identify aromatase inhibitors (AID 743083); note: series mostly up to about 70 µM; nearly all actives have a fitted effect of over 55% in size
[34] = qHTS assay to identify aromatase inhibitors - cell viability counter screen (AID 743084)
[35] = molecular target: Aryl hydrocarbon receptor (Homo sapiens) (UniProt P35869); experiment: qHTS assay to identify small molecule that activate the aryl hydrocarbon receptor (AhR) signaling pathway (AID 743085);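 note: HG2L7.5c1 human HepG2 liver cells with stably integrated DRE-driven firefly reporter; series mostly up to about 70 µM; nearly all actives have a fitted effect of over 15% in size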
Outline: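 Compounds were tested in HepG2 hepatocellular carcinoma cells harbouring a stably integrated luciferase gene under control of 20 DREs. Increased reporter signal after 24 h treatment at 37C was taken as AhR activation.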

[36] = qHTS assay to identify small molecule that activate the aryl hydrocarbon receptor (AhR) signaling pathway - cell viability counter screen (AID 743086)
Outline: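 HepG2-AhR-luc (HG2L7.5c1) cells, 4000/well, were preincubated 5 h at 37C, exposed to compound in qHTS format for 24 hr at 37C, then given CellTiter-Fluor for 30 min; viability was read as fluorescence in the reporter wells.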

[37] = molecular target: Peroxisome proliferator-activated receptor gamma (Homo sapiens) (UniProt P37231); experiment: qHTS assay to identify small molecule agonists of the peroxisome proliferator-activated receptor gamma (PPARg) signaling pathway (AID 743094; active = well fitted activation curve with a large enough effect in the signal ratio in the repeat runs, not every such curve was filed as active; the % refers to the signal ratio)
Outline: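 Compounds dissolved in DMSO were added to PPARg UAS-bla HEK293H cells for 17 h at 37C, and reporter expression was quantified by fluorescence intensity after 1 h with LiveBLAzer B/G FRET substrate.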

[38] = molecular target: Acetylcholinesterase (Homo sapiens) (UniProt P22303); experiment: Acetylcholinesterase (AChE) small molecule antagonists: enzyme-based qHTS assay (AID 1347397; calls by dose curve; note: nearly all actives have a fitted effect of over 55% in size); details: Potency: AChE enzyme activity inhibition; outcome: AChE enzyme activity inhibition
Outline: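 Recombinant human AChE, dispensed at 50 mU/mL, was preincubated with Tox21 10K compounds or DMSO vehicle for 30 min at room temperature. DTNB plus acetylthiocholine was then added, and thiocholine was measured colorimetrically after a further 10 min.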

[39] = molecular target: Acetylcholinesterase (Homo sapiens) (UniProt P22303); experiment: Acetylcholinesterase (AChE) small molecule antagonists: fluorescence cell-based qHTS assay (AID 1347398; calls by dose curve; note: nearly all actives have a fitted effect of over 50% in size); details: Potency: AChE activity; outcome: AChE activity
Outline: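 Human SH-SY5Y cells were plated overnight at 37 C, exposed to compound for 30 min at 37 C, 5% CO2, then given acetylthiocholine plus Thiolite Green for 40 min at room temperature; thiocholine fluorescence (Ex/Em 490/520 nm) reports endogenous AChE activity.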

[40] = molecular target: Acetylcholinesterase (Homo sapiens) (UniProt P22303); experiment: Acetylcholinesterase (AChE) small molecule antagonists: enzyme-based qHTS assay with human liver microsomes (AID 1347399; calls by dose curve; note: nearly all actives have a fitted effect of over 60% in size); details: Potency: qHTS inhibition; outcome: qHTS inhibition
Outline: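 Recombinant human AChE (50 mU/mL in the enzyme mix) and human liver microsomes (0.25 mg/mL final) were preincubated with compound and NADPH (0.25 mg/mL final) for 30 min at 37 C. Acetylthiocholine/DTNB was then added; thiocholine was read colorimetrically after 10 min at room temperature.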

Measured: Potency

Sequence of Estrogen receptor (Homo sapiens) (P03372 whole entry, looked up): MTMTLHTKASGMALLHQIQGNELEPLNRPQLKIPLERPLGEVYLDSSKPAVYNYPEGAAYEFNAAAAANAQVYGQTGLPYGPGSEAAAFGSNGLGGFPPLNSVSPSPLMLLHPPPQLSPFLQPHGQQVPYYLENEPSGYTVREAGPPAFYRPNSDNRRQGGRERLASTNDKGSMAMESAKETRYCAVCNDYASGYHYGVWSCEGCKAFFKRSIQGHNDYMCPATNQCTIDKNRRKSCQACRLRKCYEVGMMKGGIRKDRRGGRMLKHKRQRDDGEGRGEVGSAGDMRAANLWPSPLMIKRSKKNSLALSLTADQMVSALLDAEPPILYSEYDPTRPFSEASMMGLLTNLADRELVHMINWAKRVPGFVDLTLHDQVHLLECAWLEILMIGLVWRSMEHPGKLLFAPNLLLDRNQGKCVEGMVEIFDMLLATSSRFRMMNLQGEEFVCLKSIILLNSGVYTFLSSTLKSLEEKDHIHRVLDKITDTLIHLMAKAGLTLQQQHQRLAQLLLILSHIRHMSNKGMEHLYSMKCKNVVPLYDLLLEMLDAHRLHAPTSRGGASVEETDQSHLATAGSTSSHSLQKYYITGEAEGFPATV
Sequence of Acetylcholinesterase (Homo sapiens) (P22303 whole entry, looked up): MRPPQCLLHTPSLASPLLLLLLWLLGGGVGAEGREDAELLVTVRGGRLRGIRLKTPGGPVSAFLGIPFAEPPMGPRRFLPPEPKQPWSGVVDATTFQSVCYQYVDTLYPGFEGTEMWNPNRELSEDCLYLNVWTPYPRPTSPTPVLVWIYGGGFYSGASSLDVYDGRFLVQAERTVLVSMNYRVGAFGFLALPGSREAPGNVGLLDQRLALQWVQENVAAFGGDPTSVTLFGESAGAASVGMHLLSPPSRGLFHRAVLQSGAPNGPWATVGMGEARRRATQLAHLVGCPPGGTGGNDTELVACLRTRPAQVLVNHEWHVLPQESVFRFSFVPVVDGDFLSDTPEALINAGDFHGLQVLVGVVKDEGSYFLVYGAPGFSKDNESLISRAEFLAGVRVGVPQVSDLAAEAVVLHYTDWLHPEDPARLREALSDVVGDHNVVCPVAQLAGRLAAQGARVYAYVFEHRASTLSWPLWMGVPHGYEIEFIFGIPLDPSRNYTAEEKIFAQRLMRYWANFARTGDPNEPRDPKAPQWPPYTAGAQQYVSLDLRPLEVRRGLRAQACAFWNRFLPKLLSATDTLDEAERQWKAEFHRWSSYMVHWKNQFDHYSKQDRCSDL
Sequence of Glucocorticoid receptor (Homo sapiens) (P04150 whole entry, looked up): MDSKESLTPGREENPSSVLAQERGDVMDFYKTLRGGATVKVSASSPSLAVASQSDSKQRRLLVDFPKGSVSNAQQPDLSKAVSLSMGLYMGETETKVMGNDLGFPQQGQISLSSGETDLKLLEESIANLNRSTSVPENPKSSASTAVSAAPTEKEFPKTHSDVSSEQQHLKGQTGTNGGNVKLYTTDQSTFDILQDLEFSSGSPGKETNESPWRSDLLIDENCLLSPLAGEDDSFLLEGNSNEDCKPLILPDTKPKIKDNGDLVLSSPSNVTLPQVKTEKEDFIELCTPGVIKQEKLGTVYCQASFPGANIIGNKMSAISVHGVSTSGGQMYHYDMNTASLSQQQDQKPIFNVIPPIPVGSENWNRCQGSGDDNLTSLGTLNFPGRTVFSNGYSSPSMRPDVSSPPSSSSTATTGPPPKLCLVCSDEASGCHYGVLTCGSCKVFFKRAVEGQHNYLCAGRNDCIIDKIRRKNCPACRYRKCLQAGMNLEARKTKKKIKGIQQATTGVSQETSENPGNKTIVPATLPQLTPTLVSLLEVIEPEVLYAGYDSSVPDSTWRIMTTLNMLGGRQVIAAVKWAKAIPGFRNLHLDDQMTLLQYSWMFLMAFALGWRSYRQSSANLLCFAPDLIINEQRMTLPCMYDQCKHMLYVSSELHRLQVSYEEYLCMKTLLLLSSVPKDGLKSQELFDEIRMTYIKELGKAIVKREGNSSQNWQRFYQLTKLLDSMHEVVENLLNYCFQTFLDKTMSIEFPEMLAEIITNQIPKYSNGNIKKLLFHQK
Sequence of Aromatase (Homo sapiens) (P11511 whole entry, looked up): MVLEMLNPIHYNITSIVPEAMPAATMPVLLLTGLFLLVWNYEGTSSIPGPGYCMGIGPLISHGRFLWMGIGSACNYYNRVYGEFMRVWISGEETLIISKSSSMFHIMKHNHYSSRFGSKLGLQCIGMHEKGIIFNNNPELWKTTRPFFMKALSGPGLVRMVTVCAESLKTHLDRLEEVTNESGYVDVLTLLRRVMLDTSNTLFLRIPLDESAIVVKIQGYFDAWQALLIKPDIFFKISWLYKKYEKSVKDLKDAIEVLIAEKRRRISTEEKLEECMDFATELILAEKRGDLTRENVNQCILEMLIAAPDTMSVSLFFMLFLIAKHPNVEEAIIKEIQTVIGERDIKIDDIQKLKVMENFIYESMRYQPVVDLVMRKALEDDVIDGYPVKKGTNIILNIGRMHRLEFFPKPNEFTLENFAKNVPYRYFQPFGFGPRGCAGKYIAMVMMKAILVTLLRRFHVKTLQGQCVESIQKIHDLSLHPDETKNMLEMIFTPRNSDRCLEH
Sequence of Aryl hydrocarbon receptor (Homo sapiens) (P35869 whole entry, looked up): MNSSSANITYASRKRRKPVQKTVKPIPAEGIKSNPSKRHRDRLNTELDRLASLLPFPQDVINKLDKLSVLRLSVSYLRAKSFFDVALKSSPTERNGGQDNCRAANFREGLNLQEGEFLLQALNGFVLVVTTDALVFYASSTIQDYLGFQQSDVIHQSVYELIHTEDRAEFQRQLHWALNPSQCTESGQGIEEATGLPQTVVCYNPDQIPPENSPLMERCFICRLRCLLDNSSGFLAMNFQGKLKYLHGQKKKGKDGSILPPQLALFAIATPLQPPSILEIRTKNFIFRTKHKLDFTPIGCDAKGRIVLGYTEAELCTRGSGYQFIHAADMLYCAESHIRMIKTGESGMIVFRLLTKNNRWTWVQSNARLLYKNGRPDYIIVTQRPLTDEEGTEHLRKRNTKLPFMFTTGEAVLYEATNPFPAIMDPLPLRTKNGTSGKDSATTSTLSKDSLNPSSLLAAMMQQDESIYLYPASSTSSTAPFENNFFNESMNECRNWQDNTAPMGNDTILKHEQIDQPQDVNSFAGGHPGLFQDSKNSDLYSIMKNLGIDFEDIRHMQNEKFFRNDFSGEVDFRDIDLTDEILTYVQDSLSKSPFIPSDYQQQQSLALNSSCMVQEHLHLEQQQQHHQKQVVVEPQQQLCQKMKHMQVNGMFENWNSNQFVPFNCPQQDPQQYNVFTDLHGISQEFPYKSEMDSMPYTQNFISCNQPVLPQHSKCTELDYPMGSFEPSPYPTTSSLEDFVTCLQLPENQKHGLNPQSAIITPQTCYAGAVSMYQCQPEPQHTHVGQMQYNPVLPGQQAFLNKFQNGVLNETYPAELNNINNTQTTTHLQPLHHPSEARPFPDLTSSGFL
Sequence of Peroxisome proliferator-activated receptor gamma (Homo sapiens) (P37231 whole entry, looked up): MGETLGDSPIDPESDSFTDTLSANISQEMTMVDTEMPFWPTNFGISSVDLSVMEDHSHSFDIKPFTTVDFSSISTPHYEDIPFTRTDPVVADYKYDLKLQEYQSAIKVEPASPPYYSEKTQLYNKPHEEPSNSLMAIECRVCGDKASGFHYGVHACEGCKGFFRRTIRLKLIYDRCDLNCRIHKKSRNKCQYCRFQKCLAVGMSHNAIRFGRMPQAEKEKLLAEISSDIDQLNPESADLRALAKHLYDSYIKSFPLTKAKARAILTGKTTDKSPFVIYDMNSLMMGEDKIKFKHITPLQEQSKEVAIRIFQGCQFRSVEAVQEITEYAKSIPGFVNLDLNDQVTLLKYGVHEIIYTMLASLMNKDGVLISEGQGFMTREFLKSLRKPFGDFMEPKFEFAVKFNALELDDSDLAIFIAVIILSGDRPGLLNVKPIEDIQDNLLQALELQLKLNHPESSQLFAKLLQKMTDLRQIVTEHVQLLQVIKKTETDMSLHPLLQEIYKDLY

CN[C@@]1(c2ccccc2Cl)CCCCC1=O
inactive: [1] | [2] | [3] | [4] | [5] | [6] | [7] | [8] | [9] | [10] | [11] | [12] | [13] | [14] | [15] | [16] | [17] | [18] | [19] | [20] | [21] | [22] | [23] | [24] | [25] | [26] | [27] | [28] | [29] | [30] | [31] | [32] | [33] | [34] | [35] | [36] | [37]

CCC(=O)OC(=O)CC
inactive: [38] | [39] | [40]

Nc1cc(-c2ccncc2)c[nH]c1=O
inactive: [38] | [39] | [40]

O=C(Cl)c1cc(Cl)cc(Cl)c1
inactive: [38] | [39] | [40]
